Data on 20 compounds can be found in the supplement of paper PMC9262897, “Low-cost anti-mycobacterial drug discovery using engineered E. coli” (Nature Communications, 2022).

The structures appear in SMILES notation. Structures can show the parent of a compound that is named as a salt. ± gives the standard deviation of the averaged measurements.

One experiment concerns E. coli TESEC Mtb DapB. In words: growth (OD600 after 10 h); higher = more growth (less inhibition). The following applies: arabinose induction (level): High; compound 0.1 mM; raw OD600 reference: median of DMSO wells […], cell-free background 0.041. The protocol:
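TESEC E. coli strains in which the native enzyme is deleted and replaced by arabinose-inducible Mtb Asd, DapB, CysH or TrpD, each grown in its selective medium. Strains were screened against the Prestwick library at 0.1 mM and 1% DMSO in 384-well format at low and high arabinose induction. Growth is read as OD600 after 10 h in triplicate.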
Regarding `CCS(=O)(=O)CCn1c([N+](=O)[O-])cnc1C` [Tinidazole], the growth turned out to be 0.204 ± 0.0081.

`NC(Cc1cc(I)c(Oc2cc(I)c(O)c(I)c2)c(I)c1)C(=O)O` (stereo not given) [Thyroxine (L)] registered a growth of 0.206 ± 0.008.

Compound `CO[C@H]1/C=C/O[C@@]2(C)Oc3c(C)c(O)c4c(O)c(c(/C=N/N5CCN(C)CC5)c(O)c4c3C2=O)NC(=O)/C(C)=C\C=C\[C@H](C)[C@H](O)[C@@H](C)[C@@H](O)[C@@H](C)[C@H](OC(C)=O)[C@@H]1C` [Rifampicin] yielded a growth of 0.106 ± 0.094.

Compound `COc1cnc(NS(=O)(=O)c2ccc(N)cc2)nc1` [Sulfameter] came in with a growth of 0.207 ± 0.027.

`CC(=O)c1ccc2c(c1)N(CCCN(C)C)c1ccccc1S2` [Acetopromazine maleate salt] gave a growth of 0.188 ± 0.012.

`Oc1ncnc2[nH]ncc12` [Allopurinol] displayed a growth of 0.216 ± 0.019.

Take `CC(NCCC(c1ccccc1)c1ccccc1)c1ccccc1` (stereo not given) [Fendiline hydrochloride]: the growth turned out to be 0.0461 ± 0.00056.

Compound `Cc1cc(C2CCCCC2)n(O)c(=O)c1` [Ciclopirox ethanolamine] registered a growth of 0.0626 ± 0.011.

In turn, `CCN(CC)Cc1cc(Nc2ccnc3cc(Cl)ccc23)ccc1O` [Amodiaquin dihydrochloride dihydrate] yielded a growth of 0.209 ± 0.017.

Compound `CC(=O)Oc1cc(C(C)C)c(OCCN(C)C)cc1C` [Moxisylyte hydrochoride] gave a growth of 0.171 ± 0.0028.

As to `CCCC(=O)Nc1ccc(OCC(O)CNC(C)C)c(C(C)=O)c1` (stereo not given) [Acebutolol hydrochloride], the growth turned out to be 0.197 ± 0.025.

`COc1ccccc1OCC(O)CO` (stereo not given) [Guaifenesin] displayed a growth of 0.192 ± 0.013.

In turn, `CCc1c(C)[nH]c2c1C(=O)C(CN1CCOCC1)CC2` (stereo not given) [Molindone hydrochloride] yielded a growth of 0.189 ± 0.0083.

Take `O=C1NCC2(CCN(CCc3ccccc3)CC2)O1` [Fenspiride hydrochloride]: the growth was found to be 0.199 ± 0.011.

The compound `CN(C)[C@@H]1C(=O)C(C(=O)NCNCCCC[C@H](N)C(=O)O)=C(O)[C@@]2(O)C(=O)C3=C(O)c4c(O)cccc4[C@@](C)(O)[C@H]3C[C@@H]12` [Lymecycline] registered a growth of 0.0866 ± 0.01.

As to `O=C(N[C@H](CO)[C@H](O)c1ccc([N+](=O)[O-])cc1)C(Cl)Cl` [Chloramphenicol], the growth amounted to 0.0496 ± 0.00061.

In the case of `NC(=O)NC1NC(=O)NC1=O` (stereo not given) [Allantoin], the growth worked out at 0.192 ± 0.0069.

`CC[C@H](C)[C@H](N)C1=N[C@H](C(=O)N[C@@H](CC(C)C)C(=O)N[C@H](CCC(=O)O)C(=O)N[C@H](C(=O)N[C@H]2CCCCNC(=O)[C@H](CC(N)=O)NC(=O)[C@@H](CC(=O)O)NC(=O)[C@H](Cc3cnc[nH]3)NC(=O)[C@@H](Cc3ccccc3)NC(=O)[C@H]([C@@H](C)CC)NC(=O)[C@@H](CCCN)NC2=O)[C@@H](C)CC)CS1` [Bacitracin]: the growth amounted to 0.266 ± 0.033.

Take `CN[C@H](CC(C)C)C(=O)N[C@H]1C(=O)N[C@@H](CC(N)=O)C(=O)N[C@H]2C(=O)N[C@H]3C(=O)N[C@H](C(=O)N[C@H](C(=O)O)c4cc(O)cc(O)c4-c4cc3ccc4O)[C@H](O)c3ccc(c(Cl)c3)Oc3cc2cc(c3O[C@@H]2O[C@H](CO)[C@@H](O)[C@H](O)[C@H]2O[C@H]2C[C@](C)(N)[C@H](O)[C@H](C)O2)Oc2ccc(cc2Cl)[C@H]1O` [Vancomycin hydrochloride]: the growth was determined as 0.0659 ± 0.0035.

`COC(=O)C1=C(C#N)NC(C)=C(C(=O)OC(C)C)C1c1cccc([N+](=O)[O-])c1` (stereo not given) [Nilvadipine] displayed a growth of 0.208 ± 0.019.

The same experiment, now with this note: arabinose induction (level): Low; compound 0.1 mM; raw OD600 reference: median of DMSO wells 0.227, cell-free background 0.041.
`CCS(=O)(=O)CCn1c([N+](=O)[O-])cnc1C` [Tinidazole] displayed a growth of 0.212 ± 0.027.

`NC(Cc1cc(I)c(Oc2cc(I)c(O)c(I)c2)c(I)c1)C(=O)O` (stereo not given) [Thyroxine (L)] registered a growth of 0.243 ± 0.013.

Compound `CO[C@H]1/C=C/O[C@@]2(C)Oc3c(C)c(O)c4c(O)c(c(/C=N/N5CCN(C)CC5)c(O)c4c3C2=O)NC(=O)/C(C)=C\C=C\[C@H](C)[C@H](O)[C@@H](C)[C@@H](O)[C@@H](C)[C@H](OC(C)=O)[C@@H]1C` [Rifampicin] showed a growth of 0.0504 ± 0.00072.

In turn, `COc1cnc(NS(=O)(=O)c2ccc(N)cc2)nc1` [Sulfameter] gave a growth of 0.243 ± 0.0072.

As to `CC(=O)c1ccc2c(c1)N(CCCN(C)C)c1ccccc1S2` [Acetopromazine maleate salt], the growth is 0.217 ± 0.021.

Consider `Oc1ncnc2[nH]ncc12` [Allopurinol], for which the growth was 0.234 ± 0.016.

The compound `CC(NCCC(c1ccccc1)c1ccccc1)c1ccccc1` (stereo not given) [Fendiline hydrochloride] returned a growth of 0.0491 ± 0.0046.

`Cc1cc(C2CCCCC2)n(O)c(=O)c1` [Ciclopirox ethanolamine] showed a growth of 0.05427 ± 0.00029.

With `CCN(CC)Cc1cc(Nc2ccnc3cc(Cl)ccc23)ccc1O` [Amodiaquin dihydrochloride dihydrate], the growth is 0.28 ± 0.06.

`CC(=O)Oc1cc(C(C)C)c(OCCN(C)C)cc1C` [Moxisylyte hydrochoride] registered a growth of 0.247 ± 0.053.

Consider `CCCC(=O)Nc1ccc(OCC(O)CNC(C)C)c(C(C)=O)c1` (stereo not given) [Acebutolol hydrochloride], for which the growth was determined as 0.265 ± 0.067.

As to `COc1ccccc1OCC(O)CO` (stereo not given) [Guaifenesin], the growth came to 0.228 ± 0.023.

On to `CCc1c(C)[nH]c2c1C(=O)C(CN1CCOCC1)CC2` (stereo not given) [Molindone hydrochloride], for which the growth was 0.25 ± 0.025.

For `O=C1NCC2(CCN(CCc3ccccc3)CC2)O1` [Fenspiride hydrochloride], the growth is 0.253 ± 0.048.

Regarding `CN(C)[C@@H]1C(=O)C(C(=O)NCNCCCC[C@H](N)C(=O)O)=C(O)[C@@]2(O)C(=O)C3=C(O)c4c(O)cccc4[C@@](C)(O)[C@H]3C[C@@H]12` [Lymecycline], the growth was determined as 0.152 ± 0.0064.

`O=C(N[C@H](CO)[C@H](O)c1ccc([N+](=O)[O-])cc1)C(Cl)Cl` [Chloramphenicol] showed a growth of 0.0578 ± 0.015.

Compound `NC(=O)NC1NC(=O)NC1=O` (stereo not given) [Allantoin] showed a growth of 0.276 ± 0.1.

Turning to `CC[C@H](C)[C@H](N)C1=N[C@H](C(=O)N[C@@H](CC(C)C)C(=O)N[C@H](CCC(=O)O)C(=O)N[C@H](C(=O)N[C@H]2CCCCNC(=O)[C@H](CC(N)=O)NC(=O)[C@@H](CC(=O)O)NC(=O)[C@H](Cc3cnc[nH]3)NC(=O)[C@@H](Cc3ccccc3)NC(=O)[C@H]([C@@H](C)CC)NC(=O)[C@@H](CCCN)NC2=O)[C@@H](C)CC)CS1` [Bacitracin], the growth turned out to be 0.243 ± 0.028.

Turning to `CN[C@H](CC(C)C)C(=O)N[C@H]1C(=O)N[C@@H](CC(N)=O)C(=O)N[C@H]2C(=O)N[C@H]3C(=O)N[C@H](C(=O)N[C@H](C(=O)O)c4cc(O)cc(O)c4-c4cc3ccc4O)[C@H](O)c3ccc(c(Cl)c3)Oc3cc2cc(c3O[C@@H]2O[C@H](CO)[C@@H](O)[C@H](O)[C@H]2O[C@H]2C[C@](C)(N)[C@H](O)[C@H](C)O2)Oc2ccc(cc2Cl)[C@H]1O` [Vancomycin hydrochloride], the growth was found to be 0.0604 ± 0.0036.

`COC(=O)C1=C(C#N)NC(C)=C(C(=O)OC(C)C)C1c1cccc([N+](=O)[O-])c1` (stereo not given) [Nilvadipine] displayed a growth of 0.214 ± 0.015.
